This note sets out measurements from ChEMBL document CHEMBL3988442, “University of Dundee, Small-Polar-MMV Screening Library” (2021).

The test concerns Trypanosoma cruzi. The experiment in a line: Trypanosoma cruzi phosphomannomutase and mannose-1-phosphate guanylyltransferase assay. It is filed as functional. Details: scale not given: direction of the effect not stated beside the values. As to conditions: 10 µM.
Regarding `c1cnn(Cc2nnc(C3CCN(C4CCOCC4)CC3)n2C2CC2)c1`, the Percent Effect amounted to 3.99%.

With `CCOc1ccccc1C(CC(=O)Nc1ccc(C)cn1)NC(C)=O` (stereo not given), the Percent Effect amounted to 6.77%.

As for `Cc1nc(C)n(CC2CN(Cc3cccnc3)CCO2)n1` (stereo not given), the Percent Effect is -2.33%.

On to `CCOc1ccc(C#N)cc1NCC(=O)Nc1cc(F)ccc1F`, for which the Percent Effect worked out at 4.63%.

Consider `COCC1CN(C(=O)C2=CCCCC2)Cc2cnn(CC3CC3)c21` (stereo not given), for which the Percent Effect was 1.48%.

With `O=S1(=O)COCCN1Cc1cccc(Cl)c1`, the Percent Effect was 7.92%.

Turning to `COCCN(Cc1nc2c(cnn2C)c(=O)[nH]1)Cc1ccco1`, the Percent Effect is -4.43%.

As to `O=C(c1ccc(F)cc1)N1CCN2C[C@H](OCc3ccccn3)C[C@H]2C1`, the Percent Effect was -2.83%.

As to `CCO[C@@H]1CCN(C(=O)c2ccc[nH]2)[C@@H]1Cc1cnn(C)c1`, the Percent Effect is -5.91%.

As to `O=C1C[C@H]2[C@@H](CCN2C(=O)c2ccccc2)N1CCN1CCOCC1`, the Percent Effect is 0.794%.

Consider `CC(NC(=O)NCCCn1cccn1)c1ccc2c(c1)NC(=O)CO2` (stereo not given), for which the Percent Effect was 10.1%.

For `CCc1nc(C(=O)N2CCCC2)nn1-c1ccccc1Cl`, the Percent Effect was 4.95%.

Turning to `CN(CCOc1cccc(CNC(=O)C2CC2)c1)C1CCOCC1`, the Percent Effect amounted to 4.44%.

Regarding `CC(C)C1CN(C(=O)c2ccc(N3CCCC3)nc2)CCS1` (stereo not given), the Percent Effect is -0.492%.

Consider `O=C(CCn1ccccc1=O)Nc1ccc(F)c(Cl)c1`, for which the Percent Effect was -2.44%.

For `CCS(=O)(=O)c1ccccc1N1CCC(NC(=O)NC2CCCC2)CC1`, the Percent Effect amounted to 0.279%.

For `O=C(NS(=O)(=O)c1cc(Cl)sc1Cl)c1cccc2c1OCCO2`, the Percent Effect is -6.07%.

For `CN(C)C(=O)CNC(=O)c1ccc(Cl)cc1F`, the Percent Effect is 3.99%.

On to `COc1cccc(N2CCN(CCC(=O)NC3CCCC3)CC2)c1`, for which the Percent Effect is -0.292%.

As for `c1csc(CN2Cc3nccn3CC(Cn3cncn3)C2)n1` (stereo not given), the Percent Effect is -0.794%.

As to `Cc1cc2nc(SCC(=O)N3CCCC3)n(-c3ccccc3)c(=O)c2[nH]1`, the Percent Effect was -3.02%.

Regarding `Cc1ccc(CN2CCCC3(CCN(S(C)(=O)=O)C3)C2)o1` (stereo not given), the Percent Effect is -1.97%.

In the case of `CC(NC(=O)NCC1(N2CCCCC2)CCCCC1)c1nncn1C` (stereo not given), the Percent Effect came to 1.03%.

Take `CCOc1ncccc1C(=O)N(C)Cc1ncc(C)c(OC)c1C`: the Percent Effect was -3.23%.

On to `Cc1cc(C[C@@H]2COC[C@H]2NCc2ccc(Br)s2)on1`, for which the Percent Effect was -2.77%.

As for `CC(C)N1CCC(Cc2cncc(-c3ccccc3C(=O)O)n2)CC1`, the Percent Effect was -4.13%.

Take `Cc1ccc2oc(CNC(C)c3nnc4n3CCCC4)cc2c1` (stereo not given): the Percent Effect came to 0.781%.

`CC(=O)N1CCN(C(=O)NCc2csc(Br)c2)CC1`: the Percent Effect came to 0.0929%.

In the case of `CCc1noc(C(C)N2CCN(Cc3nc(C)c(C)o3)CC2)n1` (stereo not given), the Percent Effect is -6.39%.

With `CC(C)c1csc(C2CCCN(C(=O)c3ncccn3)C2)n1` (stereo not given), the Percent Effect is -4.99%.

For `CC(C)(C)N1CC(C(=O)N2CCN(CCn3cccc3)CC2)CC1=O` (stereo not given), the Percent Effect was determined as 4.97%.

With `CC(C)c1nc(C2CCCN2CCc2ccncc2)no1` (stereo not given), the Percent Effect is -2.25%.

Take `CC(=O)NCc1ccc(C(=O)N2CCCC2c2cnn(C)c2)o1` (stereo not given): the Percent Effect was -0.467%.

`CC(C)NC(=O)c1n[nH]c(-n2cnnc2)n1`: the Percent Effect amounted to 1.77%.

`Cc1cc(C)n(CC2CN(Cc3nc(-c4ccoc4)no3)CCO2)n1` (stereo not given): the Percent Effect was found to be 6.51%.

With `Cc1nn(C)c(N2CCOCC2)c1CNCc1ccc(Cl)s1`, the Percent Effect stood at 2.06%.

Consider `CC(=O)N1CCCN(c2nccc(-c3cn(C)nc3C)n2)CC1`, for which the Percent Effect is 0.682%.

Consider `Cc1scc(C(=O)N2CCC3(CCCN(C)C3=O)C2)c1-c1ccccc1` (stereo not given), for which the Percent Effect was -3.09%.

With `Cc1cccc2[nH]c(C3CCN(C(=O)c4ccnn4C)CC3)nc12`, the Percent Effect is -4.62%.

As to `Cc1cccc(CN2CCc3c(nc(N4CCCCC4C)[nH]c3=O)C2)n1` (stereo not given), the Percent Effect is -3.36%.
